PubChem BioAssay AID485344 (National Center for Advancing Translational Sciences (NCATS), 2010)
The campaign covered roughly 340,000 compounds. About 6,900 (2%) were called active. The sample holds actives, similar compounds and a random draw of the others, so the mix is not that of the screen. No stated cut-off is given here; in the data, active means inhibition above about 30%; inactive means below that, where a call was filed.
Further: 0% is about no effect.

Each compound was assayed against D(2) dopamine receptor (Homo sapiens) (UniProt P14416) (assay: HTS Assay for Allosteric Antagonists of the Human D2 Dopamine Receptor: Primary Screen for Antagonists). Conditions: HEK293 TREx D2 cells, calcium flux, dopamine EC80; at 10 µM; active compounds read high.
Chain of D(2) dopamine receptor (Homo sapiens) (P14416 whole entry, looked up): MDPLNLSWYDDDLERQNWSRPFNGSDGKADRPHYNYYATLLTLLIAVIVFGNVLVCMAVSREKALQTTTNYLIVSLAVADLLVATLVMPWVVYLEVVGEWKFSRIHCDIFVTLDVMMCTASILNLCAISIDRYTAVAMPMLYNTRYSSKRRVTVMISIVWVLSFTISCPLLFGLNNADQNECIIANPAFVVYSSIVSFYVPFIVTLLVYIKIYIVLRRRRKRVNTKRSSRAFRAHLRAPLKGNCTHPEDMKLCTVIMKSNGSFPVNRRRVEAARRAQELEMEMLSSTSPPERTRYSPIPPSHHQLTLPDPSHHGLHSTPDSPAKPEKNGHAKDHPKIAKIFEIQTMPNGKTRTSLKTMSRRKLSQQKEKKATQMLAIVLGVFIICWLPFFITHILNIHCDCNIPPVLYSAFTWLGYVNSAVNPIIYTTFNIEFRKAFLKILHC
Summary of the method: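 Measurement of antagonist activity uses fluorescent calcium dye in inducible HEK293 T-REx D2 cells: 10 s baseline, compound addition with 180 s read, EC80 dopamine addition with a further 180 s read.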
`CS(=O)(=O)N(CC(O)Cn1c2ccccc2c2ccccc21)c1cccc2ccccc12` (configuration not stated) was tested, and the inhibition was 31.2% (active). For `Cc1cccc(CN2CCC(CNC(=O)Nc3ccc(F)c(Cl)c3)CC2)c1`, the inhibition was -7.23% (inactive). With `O=C(NNC(=O)C1CCC1)c1ccccc1` the inhibition was -2.25% (inactive). `Cc1ccc(NC(=S)N(Cc2ccco2)C(C)c2cccs2)cc1` (configuration not stated) was tested, and the inhibition was -6.52% (inactive). With `COc1ccc(S(=O)(=O)N2CCN(CC(=O)NCC3(N4CCOCC4)CCCCC3)CC2)cc1` the inhibition was -1.88% (inactive). In the case of `CC(O)c1nc2c(c(=O)n(C)c(=O)n2C)n1C` (configuration not stated), the inhibition is reported as 0.261% (inactive). In the case of `O=C(CCc1ccccc1)NNC(=O)c1ccc(Br)cc1`, the inhibition is reported as -5.25% (inactive). For `COC(=O)c1c(C)[nH]c(C(=O)/C=C/c2ccc(Cl)cc2)c1C`, the inhibition was 40.8% (active). In the case of `O=C(CSc1nc2[nH]c(=O)[nH]c(=O)c2s1)Nc1cccc(F)c1`, the inhibition is reported as -3.77% (inactive). For `CCC(=O)c1ccc(OCC(=O)Nc2ccc(N3CCCCC3)cc2)cc1`, the inhibition was 19% (inactive). `Cc1ccc2c(c1)C1CN(C)CCC1N2S(=O)(=O)c1cccc(F)c1` (configuration not stated) was tested, and the inhibition was -6.37% (inactive). With `Cc1cc(C)nc(NC(=O)C(C)N2C(=O)c3ccccc3C2=O)n1` (configuration not stated) the inhibition was 35.4% (active). For `O=C(CO/N=C/c1ccc(OC(F)F)cc1)NCc1ccc(F)cc1`, the inhibition was 4.16% (inactive). `Cc1ccccc1NC(=O)Cc1nc(COC(=O)c2cccnc2Cl)cs1` was tested, and the inhibition was 6.55% (inactive). With `Cc1cc(C(=O)COc2ccccc2Cl)c(C)n1C1CC1` the inhibition was -29.6% (inactive). For `O=C(Nc1cccc(NC(=O)c2ccccc2[N+](=O)[O-])c1)c1ccccc1Cl`, the inhibition was 3.86% (inactive). In the case of `Cc1cccc(OCC(=O)Nc2ccc(C(=O)O)cc2NC(=O)COc2cccc(C)c2)c1`, the inhibition is reported as -10.4% (inactive). In the case of `O=C(NCCCN1CCOCC1)c1ccc(N2CCCC2)c([N+](=O)[O-])c1`, the inhibition is reported as -5.74% (inactive). In the case of `CCN(CC)CCNC(=O)c1ccc(NS(=O)(=O)c2ccc3c(c2)OCCO3)cc1`, the inhibition is reported as 1.77% (inactive). `COC(=O)/C(=C1\Oc2ccc(C(C)(C)C)cc2S1)C(F)(F)F` was tested, and the inhibition was 0.21% (inactive). For `CN1C(C(=O)NCC2CC2)CC2Cn3c(nc4ccccc43)C21` (configuration not stated), the inhibition was 6.56% (inactive). In the case of `CCN(CC(=O)NCc1cccs1)C(=O)c1ccc(OC)c(S(=O)(=O)N2CCOCC2)c1`, the inhibition is reported as 13.8% (inactive). For `CCN(CC(=O)Nc1ccc(S(=O)(=O)N2CCCC2)cc1)CC(=O)Nc1cccc(OC)c1`, the inhibition was -1.82% (inactive). In the case of `COc1ccc(C(CNC(=O)c2cccc(S(=O)(=O)Nc3ccccc3Cl)c2)N2CCOCC2)cc1` (configuration not stated), the inhibition is reported as -9.15% (inactive). For `COC(=O)c1sc(NC(=O)COC(=O)C2CCC2)c(C(=O)OC)c1C`, the inhibition was 3.68% (inactive). In the case of `Cc1nc2ccccc2c(=O)n1NC(=O)c1ccccc1`, the inhibition is reported as -7.6% (inactive). In the case of `COc1ccc(CC(=O)Nc2c3c(nn2-c2cccc(Cl)c2)CS(=O)C3)cc1` (configuration not stated), the inhibition is reported as -9.37% (inactive). With `COc1cc(OC)cc(C(=O)NNC(=O)CCOc2ccccc2OC)c1` the inhibition was 23.6% (inactive). `O=C(O)c1cccnc1Sc1ncnc2sc3c(c12)CCC3` was tested, and the inhibition was 34.2% (active). `CN1CCN(CCNC(=O)Nc2ccc([N+](=O)[O-])cc2)CC1` was tested, and the inhibition was 11.3% (inactive). `CCN1CCN(C(=O)Cn2nc(C)n3c(cc4c(OC)cccc43)c2=O)CC1` was tested, and the inhibition was 35.3% (active). With `O=C1c2oc3ccccc3c(=O)c2C(c2cccc(O)c2)N1c1ccccn1` (configuration not stated) the inhibition was 30.8% (active). For `Cc1ccc(C)c(OCCC(=O)OCC(=O)c2ccc3c(c2)NC(=O)CO3)c1`, the inhibition was -0.691% (inactive). With `CCOc1ccc(CCNC(=O)CN2C(=O)NC3(CCc4ccccc43)C2=O)cc1OCC` (configuration not stated) the inhibition was 1.52% (inactive). For `CN(CC(=O)NC1CCN(Cc2ccccc2)CC1)S(=O)(=O)c1ccc(Cl)s1`, the inhibition was 68.5% (active). In the case of `Cc1cnc(NC(=O)CSc2nnc(-c3ccccc3)n2Cc2ccccc2)s1`, the inhibition is reported as 8.7% (inactive). For `CCOC(=O)N1CCC(NC(=O)COc2cc(=O)n(C)c3ccccc23)CC1`, the inhibition was 7.2% (inactive). In the case of `NS(=O)(=O)c1ccc(CNC(=O)c2cccc(Oc3ccccc3)c2)cc1`, the inhibition is reported as 9.32% (inactive). `CCCCCOC(=O)NCCOC(=O)Nc1ccc(C(=O)OCC)cc1` was tested, and the inhibition was 33% (active). With `CCOC(=O)CNC(=O)CSc1nnc(-c2cccc(OC)c2)n1CC` the inhibition was -19.1% (inactive). In the case of `COC(=O)CNc1nc(Cl)nc(N2CCC(C)CC2)n1`, the inhibition is reported as 35.9% (active). For `CCO[C@@H]1OC(C(=O)N2CCOCC2)=C[C@H](C)[C@H]1CCCO`, the inhibition was -3.13% (inactive). `COCCCNC(=O)C1CC(=O)N(c2ccc(C)cc2)C1` (configuration not stated) was tested, and the inhibition was -5.47% (inactive). In the case of `CC1(C)O[C@@H]2[C@H](O1)[C@@H](CO)O[C@H]2n1c(N2CCCCC2)nc2c(N)ncnc21`, the inhibition is reported as 15.7% (inactive). With `CC(C)=C(NC(=O)c1ccccc1)C(=O)N/N=C(\C)c1ccccc1O` the inhibition was 62.7% (active). With `COc1ccccc1CC(=O)NCCc1c[nH]c2ccccc12` the inhibition was -11.6% (inactive). With `Cc1c(NC(=O)C(C)Oc2cccc(Cl)c2)c(=O)n(-c2ccccc2)n1C` (configuration not stated) the inhibition was -1.16% (inactive). In the case of `CCCCn1c(N)c(N(CCC(C)C)C(=O)COC(=O)c2cccnc2OCC)c(=O)[nH]c1=O`, the inhibition is reported as -12.2% (inactive). `O=C(COc1coc(CN2CCN(c3ccccc3)CC2)cc1=O)Nc1ccccc1F` was tested, and the inhibition was 16.7% (inactive). In the case of `O=C(C1CCC1)N1CCN(S(=O)(=O)c2ccc([N+](=O)[O-])cc2)CC1`, the inhibition is reported as -8.41% (inactive). With `CC(C(=O)Nc1ccc(S(=O)(=O)N2CCCC2)cc1)N(C)Cc1ccc(F)cc1` (configuration not stated) the inhibition was -65.3% (inactive). For `C/C=C/c1ccc(OCC(O)CN2CCCCCCC2)c(OC)c1` (configuration not stated), the inhibition was -10.5% (inactive). With `COc1ccc(CNC(=O)CN2C(=O)NC3(CCCc4sccc43)C2=O)cc1` (configuration not stated) the inhibition was 2.45% (inactive). For `CS(=O)(=O)c1ccc2nc(NC(=O)C3CCCCC3)sc2c1`, the inhibition was 30.6% (active). In the case of `CCOc1ccc(S(=O)(=O)NCCC(=O)NCC2CCCO2)cc1` (configuration not stated), the inhibition is reported as 6.91% (inactive). For `O=C(Nc1ccccn1)C1CCN(S(=O)(=O)c2ccc3c(c2)OCCO3)CC1`, the inhibition was -2.31% (inactive). For `Cc1cc(C)cc(C(=O)NCC(=O)OCC(=O)N2CCCCC2)c1`, the inhibition was 1.51% (inactive). `CN(C)C(=O)c1nc2ccc(Cl)cn2c1CN1CCN(c2ncccn2)CC1` was tested, and the inhibition was -10.8% (inactive). For `CC(C)(C)SCCNC(=O)c1cccc([N+](=O)[O-])c1`, the inhibition was 7.44% (inactive). In the case of `CCN1CCCC1Cn1cnc2c([nH]c3cc(OC)ccc32)c1=O` (configuration not stated), the inhibition is reported as 24.3% (inactive). For `COC(=O)c1cc(S(=O)(=O)NCC2CCN(Cc3ccc(Cl)cc3)CC2)cn1C`, the inhibition was -3.52% (inactive). With `CSCCC(NC(=O)c1ccc(Cl)cc1Cl)C(=O)NNC(=O)c1csc(N2CCOCC2)n1` (configuration not stated) the inhibition was 33.7% (active). In the case of `CC(=O)Nc1ccc(NC(=O)C(C)OC(=O)c2ccccc2C(=O)c2ccc(Cl)c([N+](=O)[O-])c2)cc1` (configuration not stated), the inhibition is reported as 36.3% (active). In the case of `CS(=O)(=O)N(CC(=O)N1CCCC1)Cc1ccccc1`, the inhibition is reported as 47.1% (active). `CCCN(CC(=O)NC(=O)NC1CCCCC1)CC(=O)Nc1cc(Cl)ccc1Cl` was tested, and the inhibition was -13.3% (inactive). For `CC(NC(=O)c1ccc(S(=O)(=O)Nc2ccccc2)cc1)c1ccc(S(N)(=O)=O)cc1` (configuration not stated), the inhibition was 11.4% (inactive). In the case of `CCCCn1c(N)c(N(CCOC)C(=O)c2cccc(OCc3ccccc3)c2)c(=O)[nH]c1=O`, the inhibition is reported as -3.21% (inactive). With `Cc1ccc(NC(=O)Cc2nc(COC(=O)C(C)NS(=O)(=O)c3ccc(C)cc3)cs2)cc1` (configuration not stated) the inhibition was 2.42% (inactive). In the case of `CCCc1nnc(NC(=O)c2cc(OC)cc(OC)c2)s1`, the inhibition is reported as -9.73% (inactive). For `COc1ccccc1CN1CCN(Cc2cc(OC)c(OC)cc2OC)CC1`, the inhibition was -0.792% (inactive). In the case of `CCN(CC)C(CNC(=O)CSc1nnnn1-c1cccc(F)c1)c1ccco1` (configuration not stated), the inhibition is reported as -7.6% (inactive). `CC(=O)NC12CC3CC(C1)CC(C(=O)N1CCN(S(=O)(=O)c4cccs4)CC1)(C3)C2` was tested, and the inhibition was -3.14% (inactive). For `Cc1ccc(S(=O)(=O)N(C)C)cc1NC(=O)c1ccc(-n2cncn2)c([N+](=O)[O-])c1`, the inhibition was 2.81% (inactive). With `Cc1ccccc1Nc1nc(N)nc(COC(=O)CCC(=O)c2ccc(F)cc2)n1` the inhibition was 2.44% (inactive). In the case of `O=C(O)c1ccc(Cn2c(=S)[nH]c3cc(Cl)ccc3c2=O)cc1`, the inhibition is reported as -1.7% (inactive). With `Cc1c(CN2CC[C@@H](N3CCN(c4ccccn4)CC3)[C@H](O)C2)[nH]c2ccc(F)cc12` the inhibition was 51.4% (active). In the case of `COc1cc(CN2CCN(Cc3ccc(C)cc3)CC2)c([N+](=O)[O-])cc1OC`, the inhibition is reported as 88.1% (active). In the case of `COc1ccc(C2CC(c3cccs3)=NN2C(=O)CSc2nnc(N)s2)cc1OC` (configuration not stated), the inhibition is reported as -3.75% (inactive). For `OCC1(Cc2ccccc2)CCN(Cc2cc3ccccc3o2)CC1`, the inhibition was 94.6% (active). `O=C(c1ccco1)N1CCN(C(=O)c2ccc(COc3ccc(F)cc3)o2)CC1` was tested, and the inhibition was 1.11% (inactive). For `CN1CCC(N(C)S(=O)(=O)c2ccc(NC(=O)c3cccc(C#N)c3)cc2)CC1`, the inhibition was -21.6% (inactive). For `CC(OC(=O)c1ccc(S(=O)(=O)N2CCOCC2)cc1)c1ccccc1` (configuration not stated), the inhibition was -6.07% (inactive). `CC(=O)Nc1ccccc1NC(=O)c1cc(C)cc(C)c1` was tested, and the inhibition was 13.8% (inactive). In the case of `O=C(Nc1cc(S(=O)(=O)N2CCOCC2)ccc1OCC(F)(F)F)c1ccc(N2CCCC2=O)cc1`, the inhibition is reported as -14.2% (inactive). With `Cc1ccc2nc(Nc3ccccc3)cc(C)c2c1` the inhibition was -16.8% (inactive). `Cc1cc(C)cc(C(=O)N2CCN=C2SCc2ccc([N+](=O)[O-])cc2)c1` was tested, and the inhibition was -7.25% (inactive). In the case of `O=C(CCNS(=O)(=O)c1ccccc1)NCCSc1ccc(Br)cc1`, the inhibition is reported as 45.1% (active). In the case of `CCN(CC(=O)Nc1c(F)cccc1F)C(=O)C1CCC1`, the inhibition is reported as -5.66% (inactive). For `O=C(CN1CCN(c2ccccc2)CC1)Nc1ccc(F)cc1`, the inhibition was 13.5% (inactive). With `CC(NCC(=O)Nc1ccccc1C(=O)NC1CC1)c1ccccc1Cl` (configuration not stated) the inhibition was 26.6% (inactive). With `CCCn1nc(C(=O)OCc2nc(N)nc(Nc3ccccc3C)n2)c2ccccc2c1=O` the inhibition was 6.08% (inactive). `COc1ccc(CNC(=O)C(=O)N2CCC3(CC2)OCCN3S(=O)(=O)c2ccc(C)cc2)cc1` was tested, and the inhibition was -3.99% (inactive).
